PI5P4K alpha inh: qHTS for Inhibitors of phosphatidylinositol 5-phosphate 4-kinase (PI5P4K) | PI5P4Kalpha enzyme, ADP-Glo luminescence, 60 min; hits give low values | AID 652105, 2013 | max response, % | Phosphatidylinositol 5-phosphate 4-kinase type-2 alpha (Homo sapiens), P48426 | 330,000 tested, 1.2% active; active = max response of -50% or lower; inconclusive = between -30% and -50%; inactive = -30% or higher; also: value at the top dose of about 77 µM; % is scaled to controls: 0 for no effect and ±100 for the full control effect
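Human PI5P4Kalpha with substrate in 0.038 M HEPES pH 7.4, 0.28 mM EGTA, 0.1% CHAPS, 5% DMSO; reaction started with 5 microM ATP (final), 60 min at room temperature. ADP formed read by ADP-Glo luminescence.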
POLI inh: qHTS for Inhibitors of Polymerase Iota; DNA polymerase iota (Homo sapiens), Q9UNA4; 390,000 tested, 1% active; Pol iota fluorescent replication assay, 10 min; AID 588590, 2011; Potency, µM (doses to about 115 µM), inactives show at the highest dose activity, negative = inhibition, most hits filed as inhibitors; also: potency is read from the fitted curve at half-maximal effect
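Fluorescent replication assay read twice, at 0 min and 10 min after adding 50 nM (final) substrate. Enzyme (10 nM) and compounds were first incubated 15 min at room temperature; enzyme-free buffer wells were negative controls.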
POLH inh: qHTS for Inhibitors of Polymerase Eta; AID 588591, 2011; DNA polymerase eta (Homo sapiens), Q9Y253; Potency, µM (highest dose often 114 µM), for the others: at the top dose activity change, negative = inhibition, most hits filed as inhibitors; 390,000 tested, 1.2% active; recombinant Pol eta, fluorescent DNA replication assay; also: potency is read from the fitted curve at half-maximal effect; % is scaled to controls: 0 for no effect and ±100 for the full control effect
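Pol eta (10 nM) was preincubated with compounds for 15 min at room temperature, after which fluorescent replication substrate (50 nM final) was added to start the reaction. Fluorescence was read kinetically at 0 and 10 min.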
POLK inh: qHTS for Inhibitors of Polymerase Kappa | purified Pol kappa, fluorescent DNA synthesis assay, 10 min | Potency, µM (series often up to 107 µM), without a hit: at the highest dose activity, negative = inhibition, most hits filed as inhibitors | 400,000 tested, 0.53% active; also: potency is read from the fitted curve at half-maximal effect; % is scaled to controls: 0 for no effect and ±100 for the full control effect
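10 nM Pol kappa preincubated 15 min at room temperature with compounds, then reaction started with substrate at 50 nM final. Fluorescence read kinetically at 0 and 10 min; buffer-only wells served as negative control.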
WRN helicase inh: qHTS for Inhibitors of WRN Helicase. Bifunctional 3'-5' exonuclease/ATP-dependent helicase WRN (Homo sapiens), Q14191. WRN helicase unwinding, fluorescent forked duplex, kinetic. Potency, µM (highest dose often 114 µM), for the others: top-dose activity change, negative = inhibition, most hits filed as inhibitors. 360,000 tested, 0.46% active. AID 651768, 2012; also: potency is read from the fitted curve at half-maximal effect; % is scaled to controls: 0 for no effect and ±100 for the full control effect; nearly all actives have a fitted effect of over 55% in size
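Enzyme (20 nM final) and test compound sit together 15 min at room temperature before substrate addition. Substrate is a single-forked duplex oligonucleotide (100 nM) labelled with fluorophore and quencher, with 2 mM ATP; helicase unwinding raises red fluorescence, read kinetically.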
Pol beta inh: qHTS Assay for Inhibitors of DNA Polymerase Beta; P06746; Pol beta primer extension/strand displacement, fluorescence kinetic; AID 485314, 2010; Potency, µM (doses to about 114 µM), without a hit: at the top dose activity change, negative = inhibition, usual class: inhibitors; 340,000 tested, 1.3% active; also: potency is read from the fitted curve at half-maximal effect; % is scaled to controls: 0 for no effect and ±100 for the full control effect
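10 nM enzyme + cpd, 15 min RT; start with substrate 50 nM final; read 0 min and after 10 min RT. Corrected, normalized data; 4-parameter Hill curve fit.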
* marks the source's active call; other numbers are inactive results; ? = inconclusive; . = no result shown; [ ] = another dose, or the depositor's remark. An excerpt weighted towards active compounds, which were near 2.8% of everything screened. Unless noted, calls follow the shape of the dose curve; as a rule, active = well fitted curve in the direction sought with a large enough effect; inconclusive = small, poorly fitted or top-dose-only effect, or another doubt; inactive = no such curve, though single readings can be large; an effect the other way counts as inactive or inconclusive.

SMILES	PI5P4K alpha inh	POLI inh	POLH inh	POLK inh	WRN helicase inh	Pol beta inh
Cc1ccccc1N1CCN(C2CCCN(C(=O)CCn3cnnn3)C2)CC1 (centres undefined)	-5	-13%	-8%	-17%	-11%	35µM*
CC(=O)C1=C(O)C(=O)N(CCc2c[nH]c3ccccc23)C1c1ccco1 (centres undefined)	-5	?	-16%	-11%	-6%	32µM*
CC(C)(C)c1ccccc1OCCCCCNCCO	.	71µM*	-4%	5%	-16%[11.6 µM]	-10%
CC1C(=O)NN=C1C(=O)N/N=C\c1ccc(O)cc1O (centres undefined)	-60*	10%	-17%	10%	-6%	25%
COc1ccc(/C=C2\SC(=O)N(CCCC(=O)Nc3ccc(C(=O)O)cc3)C2=O)cc1OC	-9	-4%	-21%	-3%	-7%	1%
Cc1ccc(NC(=O)CN2C(=O)S/C(=C\c3cc(C)n(-c4cccc(C(=O)O)c4)c3C)C2=O)cc1	-24	?	56µM*	-7%	?	45µM*
Cc1cccc(OCC(=O)Nc2ccc(O)c(-c3nc4ccccc4o3)c2)c1	.	?	.	-19%	.	.
CN(C)S(=O)(=O)N(CC(=O)NCCSc1ccc(Cl)cc1)c1ccccc1	.	?	?	-28%	.	22µM*
O=c1ccc2ccc(O)c(O)c2o1	.	24µM*	?	9.5µM*	.	14µM*
CCC(=O)/C=C1/Sc2ccc(OC)cc2N1CC	.	28%	-1%	-3%	4%[57.1 µM]	-11%
CC(=O)Nc1ccc(NC(=O)CSc2ncnc3sc(C)c(C)c23)cc1	-10	98%	-3%	-1%	0%	-3%
COc1ccccc1N1CCN(C(=O)c2cn(C)c3ccc(S(=O)(=O)N(C)C4CCCCC4)cc3c2=O)CC1	.	18%	-15%	8%	.	0%
O=C(O)CCCCCNS(=O)(=O)c1ccc2c3c(cccc13)C(=O)N2	-13	?	?	?	?	16µM*
Cc1ccc(S(=O)(=O)N2CCN(c3nc(-n4c(=O)[nH]c5ccccc54)nc4ccccc34)CC2)cc1	.	16%	.	3%	.	.
O=C1C2C3C=CC(C3)C2C(=O)N1c1ncn[nH]1 (centres undefined)	.	?	?	-12%	-14%	40µM*
N=C1SC(c2ccccc2)C(=O)N1c1ncc(Cc2ccccc2Cl)s1 (centres undefined)	?	?	?	?	?	18µM*
Cc1ccc(SCC(=O)NC(=O)NCc2ccco2)cc1C	.	.	.	.	.	40µM*
CCCCN(CCCNC(=O)CN1N=C(c2ccc(C)cc2)CCC1=O)c1ccccc1	.	0%	?	-7%[60.1 µM]	.	-11%
COc1cc(N(C)C)ccc1/C=C1\C=Cc2ccccc21	.	51%	.	4%	.	.
CCOc1cc(C(=O)NCCc2csc3nc(-c4ccccc4F)nn23)cc(OCC)c1OCC	.	6%	-15%	-8%[60.1 µM]	.	18%
CCOc1ccc(CNCc2c(C(=O)O)c(C)n(Cc3c(F)cccc3Cl)c2C)cc1OC	.	-13%	0%	-9%	.	6%
Cc1ccc(NC(=O)N2CCN(C)c3ncccc32)cc1C	.	39%	-11%	-6%	.	35%
Cc1ccc(NC(=O)C(=O)NCC(c2cccnc2)N2CCN(Cc3ccccc3)CC2)cc1C (centres undefined)	.	-6%	-4%	-4%	.	-24%
CCc1cccc(NC(=O)C(Cc2ccccc2)NS(=O)(=O)c2ccc3c(c2)oc(=O)n3C)c1 (centres undefined)	.	26%	-10%	-3%	.	6%
CCOC(=O)c1c(C)[nH]c(C)c1S(=O)(=O)N(C)CC(=O)Nc1ccccc1F	-2	50µM*	-9%	45µM*	8%[11.6 µM]	-1%
SMILES	PI5P4K alpha inh	POLI inh	POLH inh	POLK inh	WRN helicase inh	Pol beta inh
Cc1ccc(/C=C/C(=O)O)cc1S(=O)(=O)N1CCc2ccccc2C1	?	106%	-7%	-4%	3%[57.1 µM]	6%
COc1ccc(S(=O)(=O)N(Cc2ccccc2)c2ccccc2C(=O)Nc2ccccc2C(=O)NCc2ccco2)cc1	13	-5%	-19%	-20%	-10%	89µM*
O=C(Nc1cccc(S(=O)(=O)NC2=NCCCCC2)c1)c1cc(-c2ccccc2)nc2ccccc12	-1	9%	-4%	-10%	-4%	9%
O=C(CSc1n[nH]c(=O)[nH]c1=O)Nc1ccc(C(=O)O)cc1	-64*	30%	-20%	-1%	0%	4%
N#C/C(=C\c1ccc(N2CCCCC2)o1)C(=O)Nc1cccc(Br)c1	1	?	?	-3%	89µM*	-24%
CCCN1C(C(=O)c2ccccc2)=C(OC(=O)COc2ccc(C)cc2)c2ccccc2S1(=O)=O	.	26%	-24%	3%	.	1%
COc1cccc(C2=CC(c3ccccc3F)n3ncc(C(=O)Nc4ccc(C)cc4)c3N2)c1 (centres undefined)	.	-2%	-18%	-9%[60.1 µM]	.	28µM*
COC(=O)C1=C(C)N(CCCC(=O)O)C(=O)NC1c1ccc(OC)cc1 (centres undefined)	-62*	34%	-14%	8%	3%	.
Cc1c(Cl)cnc(NC(=O)COC(=O)c2ccc3ncsc3c2)c1Cl	-22	?	?	-10%	-20%[57.1 µM]	-14%
C#CCOCCOCCOCCNc1nc(N2CCN(C(=O)[C@H](CCC(=O)O)n3cc(C(N)[C@H](C)CC)nn3)CC2)nc(N2CCN(C(=O)[C@H](CCC(=O)O)n3cc(C(N)[C@H](C)CC)nn3)CC2)n1 (some centres undefined)	-1	?	25µM*	-54%	-7%	2%
CN(C)c1ccc(N=c2sc3ccccc3n2C)cc1	.	6%	-14%	-11%	-22%	-1%
COc1ccc2nc(SC)c(C#N)cc2c1	1	89µM*	-1%	15%	2%	29%
Cc1nnc(NC(=O)CSC2=NN3CCCC(=O)N=C3S2)s1	-8	?	-17%	-27%	-7%	?
O=C(/C=C/c1ccco1)NC(=S)Nc1cccc(-c2nc3ccccc3s2)c1	-21	?	?	-23%	-25%	.
O=c1c2ccccc2oc2cc(O)c(C3COCC(CO)C(O)C(O)C3O)c(O)c12 (centres undefined)	.	.	.	2.5µM*	.	.
COc1ccc(-c2cc(NC=O)c3ncc(-c4cc(OC)c(OC)c(OC)c4)n3c2)cc1	?	.	.	.	79µM*	.
CCOC(=O)N1CCN(C(=O)CSCc2nc(-c3ccccc3C)oc2C)CC1	.	8%	-7%	-11%	2%	-1%
O=c1cc(-c2ccccc2Cl)oc2c(NS(=O)(=O)c3cc(Cl)cc(Cl)c3O)ccc(O)c12	-89*	40µM*	32µM*	?	?	45µM*
